Measured values as given in PubChem BioAssay (NCATS).
Records with an inconclusive call do not appear. Active and inactive are the calls of the source. The call rests on the fitted dose curve; in most records, active means well fitted curve in the direction sought with a large enough effect; inconclusive means small, poorly fitted or top-dose-only effect, or another doubt; inactive means no such curve, though single readings can be large; an effect the other way counts as inactive or inconclusive.

Key:
HaCat [1] = experiment: Cytotoxic Profiling of Annotated Libraries Using Quantitative High-Throughput Screening (AID 1296008); conditions: Five cell lines viability, CellTiter-Glo ATP luminescence, 48-72 h; max response: hits give low values; further: nearly all actives have a fitted effect of over 60% in size; further: potency means the concentration at half of the fitted maximal effect; on max response: on the % scale 0 is the no-effect control and ±100 the full control effect
In short: (§1)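 Cells exposed to compounds for 48 or 72 hr at 37 degrees Celsius. Viability read as ATP-coupled luminescence with CellTiter-Glo after 10 min at room temperature.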

KB-3-1 = experiment: as above; conditions: Five cell lines viability, CellTiter-Glo ATP luminescence, 48-72 h; max response: hits give low values
In short: as §1

C33A = experiment: Primary qHTS to identify gynecologic anti-cancer compounds using libraries of approved drugs and bioactive compounds (AID 1345084); conditions: Gynecologic cancer cell panel viability, ATPlite luminescence, 48 h; series mostly up to 57.5 µM; further: nearly all actives have a fitted effect of over 55% in size; further: potency means the concentration at half of the fitted maximal effect; on activity change, negative = cytotoxicity: on the % scale 0 is the no-effect control and ±100 the full control effect
In short: (§2)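 Five-concentration response, 48 h; readout is ATP-driven luciferase luminescence.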

CASKI = experiment: as above; conditions: Gynecologic cancer cell panel viability, ATPlite luminescence, 48 h; series mostly up to 57.5 µM
In short: as §2

Es-2 = experiment: as above; conditions: Gynecologic cancer cell panel viability, ATPlite luminescence, 48 h; series mostly up to 57.5 µM
In short: as §2

HeLa = experiment: as above; conditions: Gynecologic cancer cell panel viability, ATPlite luminescence, 48 h; series mostly up to 57.5 µM
In short: as §2

Hek293T = experiment: as above; conditions: Gynecologic cancer cell panel viability, ATPlite luminescence, 48 h, control line for the selectivity index; series mostly up to 57.5 µM
In short: as §2

JEG-3 = experiment: as above; conditions: Gynecologic cancer cell panel viability, ATPlite luminescence, 48 h; series mostly up to 57.5 µM
In short: as §2

OV90 = experiment: as above; conditions: Gynecologic cancer cell panel viability, ATPlite luminescence, 48 h; series mostly up to 57.5 µM
In short: as §2

PA-1 = experiment: as above; conditions: Gynecologic cancer cell panel viability, ATPlite luminescence, 48 h; series mostly up to 57.5 µM
In short: as §2

SKOV3 = experiment: as above; conditions: Gynecologic cancer cell panel viability, ATPlite luminescence, 48 h; series mostly up to 57.5 µM
In short: as §2

NIH3T3 [2] = experiment: Cytotoxic Profiling of Annotated Libraries Using Quantitative High-Throughput Screening (AID 1296008); conditions: Five cell lines viability, CellTiter-Glo ATP luminescence, 48-72 h; max response: hits give low values; further: nearly all actives have a fitted effect of over 60% in size; further: potency means the concentration at half of the fitted maximal effect; on max response: on the % scale 0 is the no-effect control and ±100 the full control effect
In short: as §1

HACAT [3] = experiment: qHTS assay to identify novel small-molecules to repurpose for Merkel cell carcinoma treatment (AID 1296009); conditions: MCC and control cell lines, CellTiter-Glo viability, 72 h; at 44.8 µM (top of the series) unless noted; further: nearly all actives have a fitted effect of over 60% in size
In short: (§3)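 Dose-response viability screen; 72 hr exposure at 37 degree celsius; CellTiter-Glo added, 10 min room temperature, luminescence read; RLUs scaled between no-cell and DMSO wells.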

CAOV3 = experiment: Primary qHTS to identify gynecologic anti-cancer compounds using libraries of approved drugs and bioactive compounds (AID 1345084); conditions: Gynecologic cancer cell panel viability, ATPlite luminescence, 48 h; series mostly up to 57.5 µM; further: nearly all actives have a fitted effect of over 55% in size; further: potency means the concentration at half of the fitted maximal effect; on activity change, negative = cytotoxicity: on the % scale 0 is the no-effect control and ±100 the full control effect
In short: as §2

NIH3T3 [4] = experiment: qHTS assay to identify novel small-molecules to repurpose for Merkel cell carcinoma treatment (AID 1296009); conditions: MCC and control cell lines, CellTiter-Glo viability, 72 h; series mostly up to 44.8 µM; further: nearly all actives have a fitted effect of over 60% in size
In short: as §3

C=C1C(=O)OC2/C=C(\CO)CC/C=C(\C=O)C(OC)C(OC(=O)C(C)CC)C12 (configuration not stated)
inactive: max response (HaCat [1]) -18% | outcome (KB-3-1) | Potency (C33A) | Potency (CASKI) | Potency (Es-2) | Potency (HeLa) | Potency (Hek293T) | Potency (JEG-3) | Potency (OV90) | Potency (PA-1) | Potency (SKOV3)

O=C(Nc1ccccc1)N1CCN(c2nc(-c3ccccc3)ns2)CC1
inactive: outcome (HaCat [1]) | max response (NIH3T3 [2]) -11.1% | outcome (HACAT [3]) | Potency (C33A) | Potency (CAOV3) | Potency (CASKI) | Potency (Es-2) | Potency (HeLa) | Potency (Hek293T) | Potency (JEG-3) | Potency (OV90)

O=c1[nH]c2ccc(C#CCN3CCC(Cc4ccccc4)CC3)cc2[nH]1
inactive: max response (HaCat [1]) 0.764% | max response (KB-3-1) -17.6% | Potency (C33A) | Potency (CAOV3) | Potency (CASKI) | Potency (Es-2) | Potency (HeLa) | Potency (Hek293T) | Potency (JEG-3) | Potency (OV90) | Potency (SKOV3)

Cn1ncnc1[C@H]1c2n[nH]c(=O)c3cc(F)cc(c23)N[C@@H]1c1ccc(F)cc1
inactive: max response (KB-3-1) -8.81% | Potency (C33A) | Potency (CAOV3) | Potency (HeLa) | Potency (Hek293T) | Potency (OV90) | Potency (SKOV3)
active: Potency (HaCat [1]) 3.17 µM | Potency (PA-1) 1 µM

CC(C)(O)C(=O)N1CCN(c2ccc(C(F)(F)F)c(C3=C(c4c[nH]c5ccccc45)C(=O)NC3=O)c2)CC1
inactive: outcome (HaCat [1]) | max response (NIH3T3 [2]) -9.17% | outcome (HACAT [3]) | Potency (CAOV3) | Potency (CASKI) | Potency (Es-2) | Potency (Hek293T) | Potency (OV90) | Potency (PA-1)

CC#C[C@@H](CC(=O)O)c1ccc(OCc2cccc(-c3ccc(C(F)(F)F)cc3)c2)cc1
inactive: max response (HaCat [1]) -75.8% | max response (KB-3-1) -14.7% | Potency (C33A) | Potency (CAOV3) | Potency (CASKI) | Potency (Hek293T) | Potency (JEG-3) | Potency (OV90) | Potency (SKOV3)

CC(C)CCNC(=O)[C@H](CC(C)C)NC(=O)[C@H]1O[C@@H]1C(=O)O
inactive: max response (HaCat [1]) -18.1% | max response (KB-3-1) 2.67% | Potency (CAOV3)

CC(=O)OC1CC(O)(C(C)C)C2C(OC(=O)c3ccc(O)cc3)C=C(C)C(=O)CC12C (configuration not stated)
inactive: outcome (HaCat [1]) | max response (NIH3T3 [2]) 0.784% | outcome (HACAT [3]) inactive [at 17.4 µM] | Potency (C33A) | Potency (CAOV3) | Potency (CASKI) | Potency (Es-2) | Potency (HeLa) | Potency (Hek293T) | Potency (JEG-3) | Potency (PA-1) | Potency (SKOV3)

COc1cc(CCc2ccc(OCC=C(C)C)cc2)cc(OC)c1OC
inactive: outcome (HaCat [1]) | max response (NIH3T3 [2]) -1.52% | outcome (HACAT [3]) | Potency (C33A) | Potency (CAOV3) | Potency (CASKI) | Potency (Es-2) | Potency (HeLa) | Potency (Hek293T) | Potency (JEG-3) | Potency (OV90) | Potency (PA-1) | Potency (SKOV3)

COC(=O)c1ccc2c(c1)nc(NC(=O)c1ccccc1)n2CCCc1ccccc1
inactive: outcome (HaCat [1]) | max response (NIH3T3 [2]) 1.52% | outcome (HACAT [3]) | Potency (C33A) | Potency (CAOV3) | Potency (CASKI) | Potency (Es-2) | Potency (HeLa) | Potency (Hek293T) | Potency (JEG-3) | Potency (OV90) | Potency (PA-1) | Potency (SKOV3)

O=c1[nH]c2cccc(N3CCN(Cc4ccc(-c5ccccc5)cc4)CC3)c2o1
inactive: max response (HaCat [1]) -18.1% | max response (KB-3-1) -24.1% | Potency (C33A) | Potency (CASKI) | Potency (Es-2) | Potency (HeLa) | Potency (Hek293T) | Potency (JEG-3) | Potency (OV90) | Potency (PA-1) | Potency (SKOV3)

CC(=O)O[C@H]1CC2C(COC(=O)CC(C)C)=CO[C@@H](OC(=O)CC(C)C)C2[C@]12CO2 (some centres not stated)
inactive: max response (HaCat [1]) -12.1% | outcome (NIH3T3 [2]) | Potency (NIH3T3 [4]) | Potency (C33A) | Potency (Es-2) | Potency (HeLa) | Potency (Hek293T) | Potency (JEG-3) | Potency (OV90)

C=C1CC[C@@H]2[C@](C)(CO)[C@H](O)CC[C@@]2(C)[C@@H]1/C=C/C1=CCOC1=O
inactive: outcome (HaCat [1]) | max response (NIH3T3 [2]) -1.38% | outcome (HACAT [3]) | Potency (C33A) | Potency (CAOV3) | Potency (CASKI) | Potency (Es-2) | Potency (HeLa) | Potency (Hek293T) | Potency (JEG-3) | Potency (OV90) | Potency (PA-1) | Potency (SKOV3)

C/C=C(/C)C(=O)OC1CC(C)(C)CC2C3=CCC4C5(C)CCC(O[C@@H]6O[C@H](C(=O)O)[C@@H](O)[C@H](O)[C@H]6O[C@@H]6O[C@H](CO)[C@H](O)[C@H](O[C@@H]7OC[C@H](O)[C@H](O)[C@H]7O[C@@H]7O[C@H](CO)[C@@H](O)[C@H](O)[C@H]7O)[C@H]6O)C(C)(C)C5CCC4(C)C3(C)C(O)C(O)C12CO (some centres not stated)
inactive: max response (HaCat [1]) -10.3% | max response (KB-3-1) -3.03% | activity change, negative = cytotoxicity (CAOV3) -23.4% [at 6.55 µM] | activity change, negative = cytotoxicity (CASKI) -3.66% [at 6.55 µM] | activity change, negative = cytotoxicity (Es-2) -27.7% [at 6.55 µM] | activity change, negative = cytotoxicity (HeLa) -5.95% [at 6.55 µM] | activity change, negative = cytotoxicity (JEG-3) -6.95% [at 6.55 µM] | activity change, negative = cytotoxicity (SKOV3) -5.71% [at 6.55 µM]
